From PubChem
Shown are actives, neighbours in structure and some others; about 3% of the full set was active somewhere.
mTORC1 inh = mTORC1 pathway inhibition measured by phospho-rpS6; Tsc2-/- p53-/- MEF, phospho-rpS6 immunofluorescence/PI, 24 h; Potency, µM (top dose mostly 38.3 µM), for inactives: top-dose activity change, negative = inhibition, most hits filed as inhibitors; 0.78% of 44,000 active; AID 493208;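 further: plate controls were DMSO for no effect and rapamycin for full effect; nearly all actives have a fitted effect of over 50% in size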
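Cell-based qHTS: Tsc2-/- p53-/- MEF, 24 h cpd, 37 °C; fix/perm, anti-phospho-S6 Alexa-488 + PI; Acumen 488 nm scan; pS6/PI ratio, % positive cells; rapamycin 7.5 nM = inhibition ref; PI count = viability.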
p53null 32C tox = p53 null cell cytotoxicity, permissive temperature | H1299-neo p53 null cells, ATP luminescence, 24 h, 32C | Potency, µM (series often up to 46.1 µM), inactives show at the top dose activity change, negative = cytotoxicity, most hits filed as cytotoxic | 0.62% of 55,000 active;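 further: 0% = DMSO only and -100% = full killing by 100 µM tamoxifen; nearly all actives have a fitted effect of over 55% in size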
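H1299-neo (p53 null) cells, 600/well, treated 24 h at 32C with compound up to 46 uM; ATPlite luminescence viability, normalized to DMSO and 100 uM tamoxifen; AC50 by Hill fit.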
OvCa metastasis = inhibitors of ovarian cancer cell adhesion and invasion in omental model | SKOV3ip1-GFP adhesion/invasion on 3D omental model, fluorescence | Potency, µM (top dose mostly 45.8 µM), inactives show top-dose activity change, negative = inhibition, most hits filed as inhibitors | 0.1% of 46,000 active | AID 1963576;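 further: plate controls were DMSO wells for no effect and tomatine positive control wells for full effect; nearly all actives have a fitted effect of over 65% in size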
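A 3D layer of primary human omental fibroblasts, mesothelial cells, fibronectin and collagen I, grown 48 hr, received SKOV3ip1-GFP cells in serum-free medium plus compounds at 0.36-46 umol/L. After 2 hr RT and 16 hr 37 C, fixed adherent GFP cells were counted; normalized to DMSO and tomatine.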
S16 viability = cytotoxicity in S16 Pmp22-F2sN Schwann cells; S16 Pmp22-F2sN Schwann cells viability, CellTiter-Glo, 24 h; Potency, µM (top dose mostly 57.5 µM), inactives show at the top dose activity change, negative = cytotoxicity, most hits filed as cytotoxic; 0.48% of 43,000 active; further: nearly all actives have a fitted effect of over 65% in size
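Seed 500-1,000 S16 Pmp22-F2sN cells per well in phenol-red-free DMEM with 10% heat-inactivated FBS; pin-add 23 nL compound; incubate 24 h at 37C; add CellTiter-Glo, wait 15 min protected from light; read luminescence.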
p53null 39C tox = kills p53 null cells at the nonpermissive temperature; 0.97% of 55,000 active; H1299 p53-null (neo) cells, 39C, ATPlite viability, 24 h; Potency, µM (series often up to 46.1 µM), inactives show at the top dose activity, negative = cell killing, usual class: cytotoxic;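 further: 0% = DMSO only and -100% = full killing by 100 µM tamoxifen; nearly all actives have a fitted effect of over 50% in size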
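H1299 lung cancer cells, p53-null (H1299-neo) or expressing p53 A138V (H1299-p53A138V), were plated overnight at 37C, then exposed to compounds at up to 46 uM for 24 hr at 39C. Viability was read by ATP-based luminescence.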
PMP22 txn = PMP22 gene transcription modulation; 2% of 43,000 active; Potency, µM (highest dose often 57.5 µM), without a hit: at the highest dose activity change, negative = inhibition, most hits filed as inhibitors; AID 1508649; S16 Pmp22-F2sN Schwann cells (luciferase reporters placed in the Pmp22 gene), FLuc/NLuc coincidence luminescence, 24 h; active means clear falling dose curves in both reporters; inconclusive means both reporters move, but less clearly or upward; inactive means either reporter flat; the % is the NLuc reporter signal
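S16 Schwann cells carrying FLuc/NLuc coincidence reporter in the Pmp22 3' UTR treated with compound 24 h at 37C; FLuc then NLuc luminescence read sequentially by dual-luciferase reagents.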
Starred values were filed as active, the others as inactive. Unless noted, the call rests on the fitted dose curve; in most records, active means well fitted curve in the direction sought with a large enough effect; inconclusive means small, poorly fitted or top-dose-only effect, or another doubt; inactive means no such curve, though single readings can be large; an effect the other way counts as inactive or inconclusive. Unless noted, on the % scale 0 is the no-effect control and ±100 the full control effect; potency means the concentration at half of the fitted maximal effect.

`COc1ccc2cc(CNc3ccccc3)c(=O)n(CC(=O)Nc3ccc(C)cc3C)c2c1` gave mTORC1 inh 7.4µM*, p53null 32C tox 9%, OvCa metastasis inactive, S16 viability -11%, p53null 39C tox 12% and PMP22 txn -18%.
For Cc1nnc(NC(=O)C(=O)c2cc(C)n(-c3ccc(C)c(C)c3)c2C)s1 the results were mTORC1 inh 1%, p53null 32C tox 3%, OvCa metastasis 2%, S16 viability inconclusive, p53null 39C tox 0% and PMP22 txn 2.9µM*.
`COc1ccc(F)cc1S(=O)(=O)NCC(c1ccco1)S(=O)(=O)c1ccc(F)cc1` (stereo not given) gave mTORC1 inh -5%, p53null 32C tox 4%, OvCa metastasis inactive, S16 viability 16µM*, p53null 39C tox 18% and PMP22 txn 19µM*.
Screening CC(=O)c1cccc(NS(=O)(=O)c2cc(-c3cnc(C4CC4)o3)ccc2C)c1 returned mTORC1 inh -11%, p53null 32C tox -4%, OvCa metastasis inconclusive, S16 viability inconclusive, p53null 39C tox -7% and PMP22 txn 17µM*.
COC(=O)c1ccc(NS(=O)(=O)c2ccc3[nH]c4c(c3c2)CCCC4)cc1 was read as mTORC1 inh 1%, p53null 32C tox 14%, OvCa metastasis 6%, S16 viability -23%, p53null 39C tox -17% and PMP22 txn inconclusive.
COC(=O)CN1C(=O)C(C)(C)c2cc(S(=O)(=O)Nc3ccc(Br)cc3F)ccc21 was read as mTORC1 inh 13µM*, p53null 32C tox 2%, OvCa metastasis -13%, S16 viability 5%, p53null 39C tox -1% and PMP22 txn 30%.
For Cc1nc2c(C(=O)NCCc3ccccc3)c[nH]n2c(=O)c1Cc1ccc(F)cc1Cl the results were mTORC1 inh -14%, p53null 32C tox 13µM*, OvCa metastasis 8%, S16 viability 9%, p53null 39C tox inconclusive and PMP22 txn inconclusive.
CSc1oc(-c2ccc(F)cc2)nc1S(=O)(=O)c1ccc(Br)cc1 was read as mTORC1 inh -1%, p53null 32C tox -4%, OvCa metastasis -15%, S16 viability -15%, p53null 39C tox -7% and PMP22 txn 6%.
Screening COc1cc(-c2nc3cnccn3c2Nc2ccc(C(C)C)cc2)ccc1O returned mTORC1 inh 15µM*, p53null 32C tox inconclusive, OvCa metastasis -22%, S16 viability inconclusive, p53null 39C tox 16µM* and PMP22 txn inconclusive.
`CCN1CCN(CCCNC(=O)c2cc3c(s2)-c2c(C)cccc2OC3)CC1` gave mTORC1 inh inconclusive, p53null 32C tox -7%, OvCa metastasis -5%, S16 viability 25µM*, p53null 39C tox inconclusive and PMP22 txn inconclusive.
`COc1cc(NC(=O)c2cc(-c3ccccc3O)no2)cc(OC)c1OC` gave mTORC1 inh 9%, p53null 32C tox -7%, OvCa metastasis -37%, S16 viability inconclusive, p53null 39C tox inconclusive and PMP22 txn inconclusive.
Screening Cc1c(C(=O)OCCOc2ccccc2)[nH]c2c1C(=O)CC(c1ccccc1Cl)C2 (stereo not given) returned mTORC1 inh 1.3µM*, p53null 32C tox 11%, OvCa metastasis inactive, S16 viability inconclusive, p53null 39C tox inconclusive and PMP22 txn 5.3µM*.
`CCCCNC(=O)c1cnn2c(C)c(Cc3c(C)cc(C)cc3C)c(C)nc12` gave mTORC1 inh 1%, p53null 32C tox inconclusive, OvCa metastasis -2%, S16 viability -25%, p53null 39C tox 22% and PMP22 txn inconclusive.
CCCN1CCN(c2ncnc3sc(C(=O)Nc4ccc(OC(F)(F)F)cc4)c(C)c23)CC1 was read as mTORC1 inh 16µM*, p53null 32C tox 9%, OvCa metastasis -28%, S16 viability inconclusive, p53null 39C tox -17% and PMP22 txn inconclusive.
For CCCN(C(=O)c1cc2c(s1)-c1ccccc1OC2)c1ccccc1F the results were mTORC1 inh -1%, p53null 32C tox 23%, OvCa metastasis 9%, S16 viability 25%, p53null 39C tox 26% and PMP22 txn inconclusive.
